GRIN3A LBD mod – modulates the human NR3A ligand-binding domain | NR3A LBD differential scanning fluorimetry, Tm shift; 0% = protein alone, 100% = glycine-bound protein | AID 1259313 | Tm shift relative to glycine control, % at 25 µM | 340,000 tested, 2.5% active;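 active means melting temperature shift of at least 10% of the positive control shift, at one fixed dose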
ADAM10 inh – inhibits human ADAM10 | O14672 | recombinant ADAM10, EDANS/DABCYL FRET peptide cleavage, 3 h | inhibition, % at 7 µM | 370,000 tested, 0.62% active | AID 720582;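 active means inhibition above a per-campaign cutoff equal to the mean of compounds falling between control-based bounds plus 3 SD, cut at about 20% in these data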;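 further: 0% = DMSO wells while the 100% control is not disclosed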
Target sequence (O14672 214-748 limits assumed): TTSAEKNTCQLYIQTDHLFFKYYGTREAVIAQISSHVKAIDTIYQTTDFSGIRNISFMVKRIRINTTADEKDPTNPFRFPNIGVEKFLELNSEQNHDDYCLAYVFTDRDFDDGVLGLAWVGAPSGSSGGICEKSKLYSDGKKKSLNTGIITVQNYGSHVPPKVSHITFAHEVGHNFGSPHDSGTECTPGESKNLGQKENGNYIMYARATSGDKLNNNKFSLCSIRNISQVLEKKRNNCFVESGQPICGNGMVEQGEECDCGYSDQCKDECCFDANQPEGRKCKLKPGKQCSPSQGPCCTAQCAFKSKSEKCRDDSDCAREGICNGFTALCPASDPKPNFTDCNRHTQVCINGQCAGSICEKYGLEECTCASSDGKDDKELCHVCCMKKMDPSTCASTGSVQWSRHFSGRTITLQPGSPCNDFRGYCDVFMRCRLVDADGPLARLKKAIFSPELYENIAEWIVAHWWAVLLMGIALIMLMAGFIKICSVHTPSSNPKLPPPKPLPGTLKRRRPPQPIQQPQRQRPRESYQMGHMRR
ADAM17 inh – inhibits human ADAM17; P78536; recombinant ADAM17, EDANS/DABCYL FRET peptide cleavage; inhibition, % at 6.95 µM; 370,000 tested, 0.83% active;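 active means inhibition above the mean of compounds lying between control limits plus 3 SD, set per campaign, cut at about 8.5% in these data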;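 further: 0% = DMSO-only wells as the low control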
FAS-TE inh – FAS thioesterase (human) inhibition. 360,000 tested, 0.67% active. P49327. AID 602261. recombinant FAS-TE, OMFH fluorogenic substrate, fluorescence endpoint. inhibition, % at 15 µM;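 active means compounds whose normalised, plate-corrected inhibition of enzyme fluorescence in the single-dose primary screen is 50% or more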;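 further: 0% = DMSO with enzyme and 100% = substrate without enzyme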
HGIII-sPLA2 inh – Blocks human group III sPLA2 activity | inhibition, % at 12.2 µM | AID 743126 | 370,000 tested, 0.56% active | Q9NZ20 | QFRET BODIPY PC-A2 liposome hydrolysis, fluorescence;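 active means inhibition above mean plus 3 SD of compounds lying within the high and low control bounds, cut at about 19% in these data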;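 further: 0% = median of test compound wells and 100% = no enzyme DMSO wells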
FAS-TE conf – FAS thioesterase (human) inhibition, confirmation | shares compounds with FAS-TE inh | recombinant FAS-TE, OMFH fluorogenic substrate, fluorescence | inhibition, % at 15 µM | 2,300 tested, 45% active;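 active means compounds inhibiting the enzyme by at least 50% at 15 µM in any one of the replicates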;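 further: 0% = enzyme with DMSO only and 100% = wells lacking enzyme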
* marks the source's active call; other numbers are inactive results; . = no result given. Rows were chosen to be rich in hits. Some 4.3% of all compounds tested hit in one or more screens of this group.

SMILES	GRIN3A LBD mod	ADAM10 inh	ADAM17 inh	FAS-TE inh	HGIII-sPLA2 inh	FAS-TE conf
CCCCCc1nc2sc3c(c2c(=O)n1NC(=O)c1ccc([N+](=O)[O-])cc1)CC(C)(C)OC3	11.8*	10.3	5.7	78.4*	-13.0	63.2*
CCc1cccc(CC)c1NC(=O)COC(=O)c1cccc(S(=O)(=O)N2CCc3ccccc3C2)c1	-2.4	-3.0	-0.5	-14.1	1.3	.
O=C(N/N=C/c1ccc(O)cc1O)C1CC1	0.2	-36.1	-14.5	-4.0	2.1	.
COc1ccc(C2CC(c3ccccc3)=NN2C(=O)COC(=O)c2cccc(S(=O)(=O)N3CCOCC3)c2)cc1 (configuration not stated)	0.3	-1.2	-3.0	69.6*	5.5	13.3
COc1cc(C(=O)N/C(=C\c2cn(S(=O)(=O)N(C)C)c3ccccc23)C(=O)NCCCO)cc(OC)c1OC	-3.0	5.9	3.6	-6.1	0.1	.
O=C(Nc1ccccc1)Nc1nc2ncccn2c1-c1ccc(F)cc1	.	-50.2	-11.8	.	2.3	.
COc1cccc(NC(=O)CN2C(=O)CSc3ccc(S(=O)(=O)N4CCCCC4)cc32)c1	-2.3	12.4	3.1	53.3*	-1.5	65.8*
O=[N+]([O-])c1cccc(-c2ccc(SCc3cccnc3)nn2)c1	0.5	14.2	-2.6	52.9*	-1.9	57.6*
O=C(Nc1ccccc1C(=O)N1CCCCCC1)c1ccccc1	-0.2	-6.4	-1.3	-3.2	-5.9	.
CCC[C@@H](/C=C/C(=O)OC(C)(C)C)Sc1ccccc1OC	.	1.5	1.3	.	0.9	.
COc1ccc(C2CC(c3cccs3)=NN2C(=O)CSc2nc(=O)n3cc(C)ccc3n2)cc1 (configuration not stated)	2.6	-3.7	0.7	52.9*	3.6	3.6
COC(=O)c1nn(-c2ccccc2)c(Cl)c1/C=N/O	-4.6	4.9	1.6	-2.4	-2.6	.
O=C1NC(=S)SC1=Cc1cc(Br)ccc1O	30.7*	11.5	3.9	-0.1	-22.9	.
COC(=O)[C@]12C[C@H](CC(=O)NCCCN3CCCC3=O)C(=O)N(Cc3ccccc3)C1=C[C@H](C(C)(C)C)O[C@@H]2C	.	-0.4	0.4	.	3.7	.
Cc1ccc(S(=O)(=O)N2C[C@H]3[C@H]4C(=O)N(C5CCCCC5)C(=O)[C@H]4CC(=O)[C@H]3[C@@H]2c2cccc3ccccc23)cc1	.	4.5	-3.2	97.4*	-3.4	9.6
O=C(Cn1nc(-c2ccccc2)c2ccccc21)Oc1ccccc1	.	5.9	6.6	.	5.2	.
Nn1c(SCC(=O)N2c3ccccc3Sc3ccc(Cl)cc32)nnc1-c1cc(-c2ccc(F)cc2)n[nH]1	.	-4.0	5.8	.	11.3	.
Cc1ccc(NC(=S)Nc2cccc3ccccc23)cc1F	16.1*	-298.5	-96.9	14.6	9.9	.
COCc1c(Br)c(C)nc(OCC(=O)N/N=C/c2cc(C)n(-c3ccc([N+](=O)[O-])cc3)c2C)c1C#N	1.6	0.3	-2.8	61.6*	-3.9	-3.0
COc1ccc(-c2csc3nc(-c4ccccc4OC)oc(=O)c23)cc1	-1.3	2.2	1.0	62.8*	1.9	42.3
CCOC(=O)[C@@]12CCCC3=C1N(CCC3)C(=O)[C@H]2CC(=O)N1CCCCC1	.	-1.9	-1.0	.	0.9	.
COc1ccc(C)c(NC(=O)[C@@H]2CCCN2S(=O)(=O)c2cccc3cccnc23)c1	.	2.6	-2.1	.	0.8	.
COC(=O)[C@]12C[C@H](CC(=O)NCc3cccc(C(F)(F)F)c3)C(=O)N(Cc3ccccc3)C1=C[C@H](COCc1ccccc1)O[C@@H]2C	.	10.9	4.0	.	-14.6	.
O=C1CCC(CNc2ccccc2)N1c1ccccc1 (configuration not stated)	.	9.4	5.0	.	3.2	.
COc1ccc(-n2c(SCC(=O)Nc3ccc(S(=O)(=O)Nc4nccs4)cc3)nnc2-c2ccccc2)cc1	.	6.8	6.4	.	-45.9	.
SMILES	GRIN3A LBD mod	ADAM10 inh	ADAM17 inh	FAS-TE inh	HGIII-sPLA2 inh	FAS-TE conf
CCCCOCCCNC(=O)C[C@H]1C[C@@]2(C(=O)OC)C(=C[C@H](C(C)(C)C)O[C@@H]2C)N(Cc2ccco2)C1=O	.	5.8	-0.2	.	-16.4	.
Cc1nc(Sc2ccc(Cl)cc2)c(C#N)c(C)c1[N+](=O)[O-]	-2.1	2.4	-2.7	63.6*	6.9	21.3
O=C(CCN1C(=O)/C(=C\c2ccccc2Cl)SC1=S)Nc1cccnc1	-6.3	-5.7	2.7	57.1*	-5.2	54.3*
O=C(CCNC(=O)c1ccc([N+](=O)[O-])cc1)NCCc1ccc(Cl)cc1	1.0	-4.1	0.9	61.7*	-0.5	69.9*
Cc1cccc(N2C(=O)N3[C@H](c4ccc(F)cc4)[C@@H]4C(=O)N(C5CCCCC5)C(=O)[C@@H]4[C@]3(Cc3ccc(Cl)cc3)C2=O)c1	-0.4	4.6	-2.6	92.7*	2.7	20.7
Cc1ccc(C)c(S(=O)(=O)N2CCN(C(=O)Cc3ccc(S(=O)(=O)N4CCOCC4)s3)CC2)c1	0.4	-3.0	-2.1	69.4*	-55.9	63.0*
OC(c1ccccc1)(c1ccccc1)C1CCN(CCCNc2ccc(Cl)cc2Cl)CC1	.	10.9	6.8	.	-8.8	.
O=C(CCC(=O)Nc1ccc(F)cc1)N/N=C/c1c[nH]c2ccccc12	-3.6	0.5	2.5	-0.3	-8.3	.
C[C@H]1CCCN1c1cccc2c1S(=O)(=O)N(C1CC1)CCCO2	.	-9.4	-5.4	.	-0.3	.
O=C(/C=C\c1ccco1)Nc1nc(-c2ccccc2)cs1	-8.2	2.1	-2.7	-3.0	14.5	.
CC(C)C[C@H]1CNC(=S)N1C[C@H]1CCCN1C[C@H](Cc1ccc(O)cc1)N1C[C@H](Cc2ccccc2)N(CCc2ccccc2)C1=S	.	7.0	0.7	-86.1	-20.2	.
CCCCOC(=O)c1ccc(NC(=O)CN2C(=O)NC3(CCCCCC3)C2=O)cc1	-5.7	8.3	7.7	37.6	-19.1	.
Cc1ccc(C(=O)N/C(=C\c2cn(S(=O)(=O)N(C)C)c3ccccc23)C(=O)NCCN2CCOCC2)cc1	-1.1	5.3	-0.7	60.4*	-1.4	66.9*
COc1ccc(C2NC(c3ccc(OC)cc3)C(c3ccccc3)C(=O)C2c2ccccc2)cc1 (configuration not stated)	-1.2	6.1	1.4	62.2*	-7.4	32.5
N#CCCN(CCC#N)S(=O)(=O)c1ccc(C(=O)Nc2nc(-c3ccccc3)c(C(=O)c3ccccc3)s2)cc1	11.7*	-4.5	-2.4	57.5*	-2.0	11.7

High-throughput results deposited in PubChem by several laboratories.
